Here are results for 26 compounds from PubChem BioAssay (NCATS).

Records with an inconclusive call do not appear. Activity calls are given as the source filed them. Unless noted, the call rests on the fitted dose curve; in most records, active means well fitted curve in the direction sought with a large enough effect; inconclusive means small, poorly fitted or top-dose-only effect, or another doubt; inactive means no such curve, though single readings can be large; an effect the other way counts as inactive or inconclusive.

The subject of experiment [1] is Nanoluciferase (engineered Oplophorus gracilirostris luciferase). Nature of the experiment: Primary Nanoluciferase (NLuc) qHTS assay for identification of artifact compounds. (AID 1845222).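 Further: 0% = DMSO and -100% = no enzyme.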 The procedure, abridged:
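Luminescence read-out of secreted NLuc in S16 cell conditioned medium (1:55); compounds tested with 15 min RT preincubation, then Nano-Glo substrate 1:100, 5 min. % inhibition vs no-enzyme and DMSO controls, 4-parameter Hill fit.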
For orientation: qHTS replaces the single test concentration by a dilution series.

The nature of experiment [2]: Primary redox qHTS assay for identification of artifact compounds. (AID 1845223).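 Further: 0% = DMSO and 100% = reference compound.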 The procedure, abridged:
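Amplex Red (25 uM) and HRP (250 mU/mL) in HBSS, with compounds for 15 min, then 250 uM DTT for 30 min, room temperature, dark. Fluorescence 525/598 nm read; normalized to DMSO and 10 uM DA3003; Hill fit.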

The nature of experiment [3]: qHTS drug screen for cell cycle checkpoint inhibitors in PARPi-resistant BRCA-mutant ovarian cancer cell lines. (AID 1963452; calls by dose curve). The settings on record: PEO1/OlaR viability, CellTiter-Glo luminescence, 96 h, stronger effect = lower value. The procedure, abridged: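 PEO1, PEO4 and PEO1/OlaR ovarian cancer cells, 600 per well, exposed 96 h at 37C to a dilution series. Viability read by CellTiter-Glo luminescence, normalized to DMSO and empty wells; activity summarized as Z-AUC.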

A short description of experiment [4]: qHTS profiling for inhibitors of Plasmodium falciparum proliferation (AID 504749). Further: nearly all actives have a fitted effect of over 60% in size. Further: potency means the concentration at half of the fitted maximal effect.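 On activity, negative = inhibition: 0% = DMSO vehicle and full inhibition = artemisinin control.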 The note with it: P. falciparum in erythrocytes, SYBR Green DNA, 72 h. The procedure, abridged: (§1)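 P. falciparum-infected erythrocytes (0.3% parasitemia, 2.5% hematocrit final) were exposed to compounds for 72 h at 37 C in 5% CO2, then lysed with SYBR Green buffer overnight at room temperature; parasite DNA fluorescence was normalized to artemisinin and DMSO controls.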

A further experiment relates to 3D7. Described as above. The note with it: P. falciparum in erythrocytes, SYBR Green DNA, 72 h; series mostly up to 28.7 µM. The procedure, abridged:
as §1

A further experiment has as its system 7G8. The experiment is described as above. The note with it: P. falciparum in erythrocytes, SYBR Green DNA, 72 h; series mostly up to 28.7 µM. The procedure, abridged: as §1
A further experiment concerns AA1029. Described as above. The note with it: P. falciparum in erythrocytes, SYBR Green DNA, 72 h; series mostly up to 28.7 µM. The procedure, abridged: as §1
A further experiment has as its system AS120. Described as above. The settings on record: P. falciparum in erythrocytes, SYBR Green DNA, 72 h; series mostly up to 28.7 µM. The procedure, abridged:
as §1

The test system of the next experiment is ATS189. The experiment is described as above. The settings on record: P. falciparum in erythrocytes, SYBR Green DNA, 72 h; series mostly up to 28.7 µM. The procedure, abridged: as §1
The subject of the next experiment is ATS95. Described as above. The note with it: P. falciparum in erythrocytes, SYBR Green DNA, 72 h; series mostly up to 28.7 µM. The procedure, abridged: as §1
The subject of another experiment is C2A. The description is as above. The settings on record: P. falciparum in erythrocytes, SYBR Green DNA, 72 h; series mostly up to 28.7 µM. The procedure, abridged: as §1
The mark [5] stands for this setting: measured here: PEO1 parental Z-AUC.
Where [6] appears, read: at 28.7 µM (top of the series), parasite line A.
[7] abbreviates: at 28.7 µM (top of the series), parasite line B.

As for `CCNC(=O)[C@H]1O[C@@H](n2cnc3c(N)nc(NCCc4ccc(CCC(=O)O)cc4)nc32)[C@H](O)[C@@H]1O`, the Potency result in experiment [1] is “inactive”. Besides, in experiment [2], the call was inactive. In addition, the figures for the Z-AUC in experiment [3], in experiment [3] (setting [5]) and in experiment [3] (measured here: PEO4 Z-AUC) were 1.44 (inactive), 0.917 and 1.15, respectively.
On to `CC(C(=O)O)c1ccc2c(c1)[nH]c1ccc(Cl)cc12` (stereo unspecified), for which the result in [2] was inactive. The activity, negative = inhibition in experiment [4] (setting [6]) is 3.75% (inactive); in [4] (setting [7]), 2.58% (inactive). Besides, the Potency result in the experiment on 3D7, in the experiment with 7G8, in the experiment on AA1029, in the experiment with AS120, in the experiment on ATS189 and in the experiment with ATS95 was “inactive” throughout. In addition, the Potency entry in the experiment on C2A is “inactive”.
Take `C[C@H](O)[C@H](O)[C@H]1CNc2nc(N)[nH]c(=O)c2N1`: in [1], the Potency entry is “inactive”. In addition, the result in experiment [2] was inactive.
For `COC(=O)[C@H]1[C@H]2C[C@@H]3c4[nH]c5cc(OC)ccc5c4CCN3C[C@H]2C[C@@H](OC(=O)/C=C/c2cc(OC)c(OC)c(OC)c2)[C@@H]1OC`, in experiment [1], the Potency result was “inactive”.
In the case of `CC(=O)c1ccc(OCC(=O)N2CCCCC2)cc1`, in [1], the Potency entry was “inactive”. For the same compound, the call in experiment [2] was inactive.
For the compound `CC(=O)O[C@H]1C[C@@]2(C)[C@@H](C[C@@H](O)[C@H]3[C@@]4(C)CC[C@@H](O)[C@@H](C)[C@@H]4CC[C@@]32C)/C1=C(\CCC=C(C)C)C(=O)O`, in experiment [1], the Potency entry was “inactive”. Also, the compound was classed as inactive in experiment [2].
In the case of `O=C(/C=C/c1ccc(O)cc1)c1ccc(O)cc1O`, the Z-AUC in [3] was 0.396 (inactive); in experiment [3] (setting [5]), 0.804; in experiment [3] (measured here: PEO4 Z-AUC), 0.213.
On to `N#C/C(=C\c1ccc(O)c(O)c1)C(=O)NCc1ccccc1`, for which the Z-AUC in [3] is 1.6 (inactive); in [3] (setting [5]), 1.01; in experiment [3] (measured here: PEO4 Z-AUC) it was 0.772.
Consider `CCOC(=O)N1CCN(/[N+]([O-])=N/Oc2ccc([N+](=O)[O-])cc2[N+](=O)[O-])CC1`, for which the Z-AUC was 1.46 (inactive) in experiment [3], 1.72 in [3] (setting [5]) and 1.39 in experiment [3] (measured here: PEO4 Z-AUC).
For the compound `CCCSc1ccc2nc(NC(=O)OC)[nH]c2c1`, the activity, negative = inhibition in experiment [4] (at 12.8 µM (top of the series), parasite line A) is -19.4% (inactive); in experiment [4] (at 12.8 µM (top of the series), parasite line B), -12.4% (inactive). In addition, the Potency entry in the experiment with 3D7, with 7G8, with AA1029, in the experiment on AS120, in the experiment with ATS189 and with ATS95 was “inactive” each time. Also, the Potency entry in the experiment with C2A was “inactive”.
Regarding `N.N.O=C(O)C1(C(=O)O)CCC1.[Pt]`, the Z-AUC is 1.36 (inactive) in experiment [3], 0.632 in [3] (setting [5]) and 0.869 in experiment [3] (measured here: PEO4 Z-AUC).
Turning to `O=S(=O)(c1cccc2c(I)cccc12)N1CCCNCC1`, the Z-AUC is -0.863 (inactive) in [3], -0.557 in experiment [3] (setting [5]) and -0.682 in experiment [3] (measured here: PEO4 Z-AUC).
Regarding `CC(=O)[C@]1(O)Cc2c(O)c3c(c(O)c2[C@@H](O[C@H]2C[C@H](N)[C@H](O)[C@H](C)O2)C1)C(=O)c1c(O)cccc1C3=O`, the Potency in experiment [4] (parasite line A) is 7.08 µM (active); in experiment [4] (parasite line B), 12.6 µM (active); in the experiment on 3D7 it was 3.16 µM (active); in the experiment with 7G8, 1.12 µM (active); in the experiment on AA1029, 7.08 µM (active); in the experiment with AS120, 7.94 µM (active). Moreover, the Potency was 10 µM (active) in the experiment on ATS189 and 7.08 µM (active) with ATS95.
For the compound `Cc1ccc(O)c(-n2nc3ccccc3n2)c1`, the activity, negative = inhibition in experiment [4] (setting [6]) was 4.17% (inactive); in [4] (setting [7]), 15.3% (inactive). In addition, the Potency entry in the experiment on 3D7, in the experiment on 7G8, in the experiment with AA1029, in the experiment with AS120, in the experiment with ATS189 and in the experiment with ATS95 was “inactive” throughout. Also, the Potency entry with C2A is “inactive”.
Turning to `C#C[C@]1(O)CC[C@H]2[C@@H]3CCc4cc(O)ccc4[C@H]3CC[C@@]21C`, the Z-AUC was -0.519 (inactive) in experiment [3], 0.139 in [3] (setting [5]) and 0.344 in experiment [3] (measured here: PEO4 Z-AUC). The results for the activity, negative = inhibition in experiment [4] (setting [6]) and in experiment [4] (setting [7]) were 17.5% (inactive) and 5.92% (inactive), respectively. The Potency result with 3D7, in the experiment on 7G8, in the experiment with AA1029, in the experiment on AS120, in the experiment with ATS189 and with ATS95 was “inactive” in each case. In addition, the Potency entry in the experiment with C2A is “inactive”.
For `N=c1ccn2c(n1)O[C@H]1[C@H](O)[C@@H](CO)O[C@H]12`, the Z-AUC in [3] is -1.72 (inactive); in [3] (setting [5]), -1.24; in experiment [3] (measured here: PEO4 Z-AUC), 0.152. The activity, negative = inhibition in [4] (setting [6]) was 4.44% (inactive); in experiment [4] (setting [7]) it was 4.16% (inactive). The Potency entry in the experiment with 3D7, in the experiment with 7G8, in the experiment with AA1029, with AS120, in the experiment on ATS189 and in the experiment on ATS95 was “inactive” in each case. Also, the Potency result with C2A was “inactive”.
Take `Nc1ccc(O)c(C(=O)O)c1`: the activity, negative = inhibition was -0.61% (inactive) in [4] (setting [6]) and -10.7% (inactive) in experiment [4] (setting [7]). The Potency result in the experiment on 3D7, with 7G8, in the experiment with AA1029, with AS120, in the experiment on ATS189 and in the experiment with ATS95 was “inactive” in each case. For the same compound, the Potency result in the experiment on C2A was “inactive”.
Turning to `COc1cc(/C=C/C(=O)CC(=O)/C=C/c2ccc(O)c(OC)c2)ccc1O`, the Z-AUC in experiment [3] is -0.374 (inactive); in [3] (setting [5]), -0.396; in experiment [3] (measured here: PEO4 Z-AUC), -0.434. In addition, the figures for the Potency in the experiment with 3D7, in the experiment with 7G8 and with C2A were 10 µM (active), 11.2 µM (active) and 10 µM (active), respectively.
For `CC1OC1P(=O)(O)O` (stereo unspecified), the activity, negative = inhibition was -11.9% (inactive) in experiment [4] (setting [6]) and 1.11% (inactive) in experiment [4] (setting [7]). The Potency result in the experiment on 3D7, in the experiment on 7G8, with AA1029, in the experiment on AS120, with ATS189 and in the experiment on ATS95 was “inactive” in each case. The Potency entry in the experiment on C2A is “inactive”.
As for `COc1cc(SC)ccc1C(=O)N1CCC(Cc2ccccc2)CC1`, the values for the Z-AUC in experiment [3], in experiment [3] (setting [5]) and in experiment [3] (measured here: PEO4 Z-AUC) were 0.323 (inactive), 1.42 and 1.59, respectively.
As to `CCOC(=O)c1ccccc1O`, the activity, negative = inhibition in experiment [4] (setting [6]) was 4.06% (inactive); in experiment [4] (setting [7]), 15.6% (inactive). The Potency result with 3D7, in the experiment on 7G8, with AA1029, in the experiment on AS120, with ATS189 and with ATS95 was “inactive” each time. Further, in the experiment on C2A, the Potency entry was “inactive”.
As to `CN1CCN(c2cc3c(nn2)Oc2ccccc2N3C)CC1`, the activity, negative = inhibition in [4] (setting [6]) was 11.3% (inactive); in experiment [4] (setting [7]) it was 1.64% (inactive). Further, the Potency result in the experiment on 3D7, in the experiment on 7G8, with AA1029, in the experiment on AS120, in the experiment with ATS189 and in the experiment with ATS95 was “inactive” throughout. The Potency result with C2A is “inactive”.
For the compound `O=C(Nc1ccc(C(=O)O)c(O)c1)c1ccccc1`, the activity, negative = inhibition is -20.7% (inactive) in [4] (setting [6]) and -1.01% (inactive) in experiment [4] (setting [7]). For the same compound, the Potency entry in the experiment with 3D7, in the experiment on 7G8, in the experiment with AA1029, in the experiment with AS120, with ATS189 and in the experiment on ATS95 was “inactive” throughout. In the experiment with C2A, the Potency result is “inactive”.
Regarding `CCN1/C(=C/C(C)=O)Sc2ccc(OC)cc21`, the results for the Z-AUC in experiment [3], in experiment [3] (setting [5]) and in [3] (measured here: PEO4 Z-AUC) were 0.945 (inactive), 0.672 and 0.802, respectively.
Regarding `O=C(O)[C@H](O)[C@@H](O)[C@H](O)[C@H](O)CO`, the activity, negative = inhibition is 1.4% (inactive) in experiment [4] (setting [6]) and 5.65% (inactive) in [4] (setting [7]). Moreover, the Potency entry in the experiment with 3D7, in the experiment on 7G8, in the experiment on AA1029, in the experiment with AS120, in the experiment on ATS189 and with ATS95 was “inactive” throughout. Further, the Potency result with C2A is “inactive”.
Regarding `C=CCc1cccc(/C=N/NC(=O)CN2CCN(Cc3ccccc3)CC2)c1O`, the values for the Z-AUC in experiment [3], in experiment [3] (setting [5]) and in experiment [3] (measured here: PEO4 Z-AUC) were 0.78 (inactive), 0.857 and 0.395, respectively.
